Experimental findings from article PMC12820563, “FoxP3 forms a head-to-head dimer in vivo and stabilizes its multimerization on adjacent microsatellites” are described below.

The full ranking holds about 16,000 sequences; the median of “rpm ratio (pull-down/input)” is about 0.94, and the highest 2% start at about 1.7. The entries come from a sample that favours the highest values as a whole.

The target of the assay is T1, MBP-FoxP1dN (Mus musculus, UniProt P58462 326-579).
T1 sequence: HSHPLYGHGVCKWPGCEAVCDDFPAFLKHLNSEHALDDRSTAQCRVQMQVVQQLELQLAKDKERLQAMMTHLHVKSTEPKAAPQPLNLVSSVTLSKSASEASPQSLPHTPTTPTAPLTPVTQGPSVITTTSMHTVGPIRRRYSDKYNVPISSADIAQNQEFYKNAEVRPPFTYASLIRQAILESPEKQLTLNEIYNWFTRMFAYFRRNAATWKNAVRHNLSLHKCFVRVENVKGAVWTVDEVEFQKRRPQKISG
In words: PD-seq (MBP pull-down with sequencing); 20 mM Tris-HCl pH 7.5, 100 mM NaCl, 1.5 mM MgCl2, 0.4 uM protein, 0.1 uM dsDNA library, 30 min, room temperature, amylose pull-down; high values mean tight binding. Conditions: protein: recombinant; tags: His6-MBP; chain copies: 2; dsDNA, one strand shown. The method in brief: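 The N-terminus-lacking fragment of mouse FoxP3 or FoxP1 carried a His6-MBP tag and was expressed in E. coli. At 0.4 µM it was incubated with 0.1 µM Klenow-filled degenerate double-stranded DNA library for 30 min at room temperature in Tris pH 7.5 buffer with NaCl and MgCl2, and complexes were caught on amylose resin, washed three times, released with proteinase K, PCR-barcoded and Illumina-sequenced. Binding is reads-per-million enrichment of pull-down over input with replicates pooled.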
Regarding “GATGATTGTTCTCCCAGCTGATGAATTACTGATATCGAGTAAACAAATTTTCCTAATCTTTCTGTTCAAGCGCCATCTAC”, the binding signal is 1.18 RPM ratio (pull-down/input).
Next, “GATGATTGTTCTCCCAGCTGATGAATTTGTGAGCTCGAGTAAACAAATTTTCCTAATCTTTCTGTTCAAGCGCCATCTAC”: 0.999 RPM ratio (pull-down/input).
Turning to “GATGATTGTTCTCCCAGCTGATGAATTCATGATGTCGAGTAAACAAATTTTCCTAATCTTTCTGTTCAAGCGCCATCTAC”, the binding signal is 1.21 RPM ratio (pull-down/input).
The same measure for “GATGATTGTTCTCCCAGCTGATGAATTATTTAAATCGAGTAAACAAATTTTCCTAATCTTTCTGTTCAAGCGCCATCTAC”: 1.24 RPM ratio (pull-down/input).
Next, “GATGATTGTTCTCCCAGCTGATGAATTCACAACATCGAGTAAACAAATTTTCCTAATCTTTCTGTTCAAGCGCCATCTAC”: 2.11 RPM ratio (pull-down/input); “GATGATTGTTCTCCCAGCTGATGAATTTTTTACTTCGAGTAAACAAATTTTCCTAATCTTTCTGTTCAAGCGCCATCTAC”: 1.05 RPM ratio (pull-down/input); “GATGATTGTTCTCCCAGCTGATGAATTGGTTTTATCGAGTAAACAAATTTTCCTAATCTTTCTGTTCAAGCGCCATCTAC”: 1.14 RPM ratio (pull-down/input).
Next, “GATGATTGTTCTCCCAGCTGATGAATTAAGCTTATCGAGTAAACAAATTTTCCTAATCTTTCTGTTCAAGCGCCATCTAC”: 1.03 RPM ratio (pull-down/input); “GATGATTGTTCTCCCAGCTGATGAATTGGCTAAGTCGAGTAAACAAATTTTCCTAATCTTTCTGTTCAAGCGCCATCTAC”: 0.879 RPM ratio (pull-down/input).
Turning to “GATGATTGTTCTCCCAGCTGATGAATTGTTATCATCGAGTAAACAAATTTTCCTAATCTTTCTGTTCAAGCGCCATCTAC”, the binding signal was 1.73 RPM ratio (pull-down/input).
The same measure for “GATGATTGTTCTCCCAGCTGATGAATTATAAACATCGAGTAAACAAATTTTCCTAATCTTTCTGTTCAAGCGCCATCTAC”: 2.42 RPM ratio (pull-down/input); for “GATGATTGTTCTCCCAGCTGATGAATTGTATTTGTCGAGTAAACAAATTTTCCTAATCTTTCTGTTCAAGCGCCATCTAC”: 2.5 RPM ratio (pull-down/input); for “GATGATTGTTCTCCCAGCTGATGAATTATCGTTATCGAGTAAACAAATTTTCCTAATCTTTCTGTTCAAGCGCCATCTAC”: 1.11 RPM ratio (pull-down/input).
Next, “GATGATTGTTCTCCCAGCTGATGAATTAGACGCGTCGAGTAAACAAATTTTCCTAATCTTTCTGTTCAAGCGCCATCTAC”: 0.99 RPM ratio (pull-down/input).
Turning to “GATGATTGTTCTCCCAGCTGATGAATTACTTTATTCGAGTAAACAAATTTTCCTAATCTTTCTGTTCAAGCGCCATCTAC”, the binding signal was 1.15 RPM ratio (pull-down/input).
Next, “GATGATTGTTCTCCCAGCTGATGAATTATCTTTCTCGAGTAAACAAATTTTCCTAATCTTTCTGTTCAAGCGCCATCTAC”: 0.948 RPM ratio (pull-down/input); “GATGATTGTTCTCCCAGCTGATGAATTTGCGTGCTCGAGTAAACAAATTTTCCTAATCTTTCTGTTCAAGCGCCATCTAC”: 1.05 RPM ratio (pull-down/input).
“GATGATTGTTCTCCCAGCTGATGAATTAACTACCTCGAGTAAACAAATTTTCCTAATCTTTCTGTTCAAGCGCCATCTAC”: the binding signal is 0.879 RPM ratio (pull-down/input).
Next, “GATGATTGTTCTCCCAGCTGATGAATTAATTGTATCGAGTAAACAAATTTTCCTAATCTTTCTGTTCAAGCGCCATCTAC”: 1.44 RPM ratio (pull-down/input); “GATGATTGTTCTCCCAGCTGATGAATTCTCAGGGTCGAGTAAACAAATTTTCCTAATCTTTCTGTTCAAGCGCCATCTAC”: 0.745 RPM ratio (pull-down/input).
Next, “GATGATTGTTCTCCCAGCTGATGAATTCATCTTGTCGAGTAAACAAATTTTCCTAATCTTTCTGTTCAAGCGCCATCTAC”: 0.898 RPM ratio (pull-down/input).
“GATGATTGTTCTCCCAGCTGATGAATTAGTTCGTTCGAGTAAACAAATTTTCCTAATCTTTCTGTTCAAGCGCCATCTAC”: the binding signal is 0.937 RPM ratio (pull-down/input).
In the case of “GATGATTGTTCTCCCAGCTGATGAATTTGCATTATCGAGTAAACAAATTTTCCTAATCTTTCTGTTCAAGCGCCATCTAC”, the binding signal was 1.49 RPM ratio (pull-down/input).
The same measure for “GATGATTGTTCTCCCAGCTGATGAATTGTCACGGTCGAGTAAACAAATTTTCCTAATCTTTCTGTTCAAGCGCCATCTAC”: 0.924 RPM ratio (pull-down/input); for “GATGATTGTTCTCCCAGCTGATGAATTGGTTTGGTCGAGTAAACAAATTTTCCTAATCTTTCTGTTCAAGCGCCATCTAC”: 0.947 RPM ratio (pull-down/input).
Next, “GATGATTGTTCTCCCAGCTGATGAATTACATGGATCGAGTAAACAAATTTTCCTAATCTTTCTGTTCAAGCGCCATCTAC”: 1 RPM ratio (pull-down/input); “GATGATTGTTCTCCCAGCTGATGAATTGTTTTGGTCGAGTAAACAAATTTTCCTAATCTTTCTGTTCAAGCGCCATCTAC”: 2.02 RPM ratio (pull-down/input); “GATGATTGTTCTCCCAGCTGATGAATTACTATATTCGAGTAAACAAATTTTCCTAATCTTTCTGTTCAAGCGCCATCTAC”: 1.23 RPM ratio (pull-down/input).
The same measure for “GATGATTGTTCTCCCAGCTGATGAATTGTATACGTCGAGTAAACAAATTTTCCTAATCTTTCTGTTCAAGCGCCATCTAC”: 1.82 RPM ratio (pull-down/input); for “GATGATTGTTCTCCCAGCTGATGAATTTAACGCCTCGAGTAAACAAATTTTCCTAATCTTTCTGTTCAAGCGCCATCTAC”: 0.91 RPM ratio (pull-down/input).
Turning to “GATGATTGTTCTCCCAGCTGATGAATTCACCACATCGAGTAAACAAATTTTCCTAATCTTTCTGTTCAAGCGCCATCTAC”, the binding signal was 1.12 RPM ratio (pull-down/input).
Next, “GATGATTGTTCTCCCAGCTGATGAATTTGACTATTCGAGTAAACAAATTTTCCTAATCTTTCTGTTCAAGCGCCATCTAC”: 0.903 RPM ratio (pull-down/input).
